In PubChem BioAssay (NCI):
“And” between values parts separate entries of the source, which are not always exact repeats. Identical values can stand only once. About 79,000 compounds went through this panel and 15% of them were active in at least one assay; those are over-represented in the sample as a whole. A number with no mark means an inactive call. The source made the active and inactive calls. Cut-off read from the data, not from the text of the source: active = growth inhibition above about 70%; inactive = the rest.

Tests used:
[1] = NCI Yeast Anticancer Drug Screen. Data for the rad50 strain (AID 155);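 note: 0% = growth of vehicle-only cultures of the same strain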; details: S. cerevisiae rad50 strain growth inhibition, hits give high values
Procedure, shortened: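 Inhibition values express reduced yeast growth in compound-treated cultures relative to vehicle-treated controls.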

[2] = NCI Yeast Anticancer Drug Screen. Data for the mec2-1 strain (AID 157); details: S. cerevisiae mec2-1 strain, hits give high values
Procedure, shortened: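 Using mec2-1 yeast: add compound, measure growth, express inhibition versus vehicle-treated cultures.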

[3] = NCI Yeast Anticancer Drug Screen. Data for the sgs1 mgt1 strain (AID 161);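 note: 0% = growth of cultures given vehicle only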; details: S. cerevisiae sgs1 mgt1 strain, hits give high values
Procedure, shortened: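 Percent growth inhibition was derived by comparing compound-exposed mutant yeast with vehicle-exposed cultures. The strain carries alterations in DNA damage repair.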

[4] = NCI Yeast Anticancer Drug Screen. Data for the cln2 rad14 strain (AID 165);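 note: 0% = growth equal to vehicle treated cultures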; details: S. cerevisiae cln2 rad14 strain, hits give high values
Procedure, shortened: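 Yeast strain cln2 rad14, bearing defects in cell cycle control and DNA repair, serves as the test system; values reflect growth inhibition compared with vehicle.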

[5] = NCI Yeast Anticancer Drug Screen. Data for the bub3 strain (AID 167); details: S. cerevisiae bub3 mutant strain, hits give high values
Procedure, shortened: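 Steps: expose the mutant yeast strain to compound; grow alongside vehicle-treated cultures; measure growth; express inhibition against the vehicle cultures.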

[6] = NCI Yeast Anticancer Drug Screen. Data for the mlh1 rad18 strain (AID 175); details: S. cerevisiae mlh1 rad18 strain growth inhibition, hits give high values
Procedure, shortened: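 Steps: expose repair-defective yeast to compound; measure growth; express inhibition against vehicle-treated controls.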

[7] = at 5.0 µM (retest, dose inferred, filed as 0.5)
[8] = at 50.0 µM (retest, dose inferred, filed as 5.0)

SMILES	growth inhibition [1, 7]	growth inhibition [1, 8]	growth inhibition ([1]; at 50.0 µM)	growth inhibition [2, 7]	growth inhibition [2, 8]	growth inhibition ([2]; at 50.0 µM)	growth inhibition [3, 7]	growth inhibition [3, 8]	growth inhibition ([3]; at 50.0 µM)	growth inhibition [4, 7]	growth inhibition [4, 8]	growth inhibition ([4]; at 50.0 µM)	growth inhibition [5, 7]	growth inhibition [5, 8]	growth inhibition ([5]; at 50.0 µM)	growth inhibition [6, 7]	growth inhibition [6, 8]	growth inhibition ([6]; at 50.0 µM)
CC(=O)O.CC(=O)[O-].CC(=O)[O-].[Co+3].[NH-]CC[NH-].[NH-]CC[NH-]	-5%	94% (active)	23.3%	-5%	98% (active)	10.3%	2%	97% (active)	-3.35%	-4%	96% (active)	31.6%	38%	98% (active)	-1.65%	-7%	97% (active)	4.05%
CCC[CH2][Sn]1([CH2]CCC)[O]C(=O)c2cc(C)ccc2[O]1	82% (active)	97% (active)	88.8% (active)	89% (active)	98% (active)	90.8% (active)	86% (active)	98% (active)	91.5% (active)	71% (active)	97% (active)	89.3% (active)	91% (active)	98% (active)	90.6% (active)	91% (active)	98% (active)	89% (active)
O=C1CN2C(Cl)(Cl)C2(c2ccccc2)c2cc(Cl)ccc2N1CC1CC1 (configuration not stated)	54%	93% (active)	90.3% (active)	29%	93% (active)	91.3% (active)	27%	94% (active)	92.7% (active)	18%	91% (active)	88.3% (active)	39%	93% (active)	68.2%	65%	92% (active)	87.3% (active)
CC(=O)OCC1OC(OC(C)C)[CH]([Hg][S]Cc2ccccc2)C(OC(C)=O)C1OC(C)=O (configuration not stated)	99% (active)	98% (active)	54.8%	99% (active)	99% (active)	57.9%	94% (active)	98% (active)	44.6%	37%	98% (active)	96.8% (active)	99% (active)	98% (active)	98.2% (active)	99% (active)	97% (active)	46.1%
Cc1ccccc1C[As](C)(=O)O	-157%	-140%	9.95%	-50%	-47%	2.45%	-64%	-58%	0.1%	-62%	-58%	14.8%	-76%	-76%	0.25%	-147%	-104%	0.35%
Cn1c2cccc(=O)c-2nc2ccccc21	-14%	85% (active)	82.5% (active)	6%	62%	52.2%	1%	49%	21.3%	-22%	34%	-2.9%	-12%	56%	41.9%	9%	77% (active)	60%
CN(C)c1ccc(C2N(Cc3ccc(N(CCCl)CCCl)cc3Cl)CCCN2Cc2ccc(N(CCCl)CCCl)cc2Cl)cc1	1%	97% (active)	93.5% (active)	-12%	98% (active)	90.9% (active)	1%	98% (active)	99% (active)	1%	97% (active)	15.8%	-1%	97% (active)	93.8% (active)	6%	98% (active)	95.2% (active)
NC(C(=O)O)c1ccccc1Cl (configuration not stated)	-161%	-142%	21%	-51%	-48%	1.65%	-64%	-57%	-2.5%	-61%	-56%	73.1% (active)	-68%	-69%	-3.55%	-147%	-106%	13.9%
CCOP(=O)(OCC)/C(C#N)=C/c1ccccc1Cl	17%	74% (active)	82.5% (active)	-7%	62%	72.8% (active)	2%	65%	79.8% (active)	10%	55%	64.8%	0%	74% (active)	72.7% (active)	-2%	77% (active)	81.8% (active)
C[C@@H]1CC[C@@]2(NC1)O[C@H]1C[C@H]3[C@@H]4CC[C@H]5C[C@@H](O)CC[C@]5(C)[C@H]4CC[C@]3(C)[C@H]1[C@@H]2C	45%	98% (active)	92.8% (active)	30%	98% (active)	93.5% (active)	61%	100% (active)	93.9% (active)	46%	99% (active)	92% (active)	46%	99% (active)	93.5% (active)	31%	98% (active)	87.7% (active)
CN[C@H]1C[C@@H]2O[C@@](C)([C@H]1OC)n1c3ccccc3c3c4c(c5c6ccccc6n2c5c31)C(=O)NC4	99% (active)	99% (active)	92.3% (active)	99% (active)	99% (active)	92.9% (active)	97% (active)	99% (active)	90.6% (active)	96% (active)	99% (active)	91.5% (active)	98% (active)	98% (active)	91.8% (active)	98% (active)	99% (active)	91.8% (active)
O=C(O)c1cc([N+](=O)[O-])c(Cl)c([N+](=O)[O-])c1Cl	80% (active)	99% (active)	62.8%	82% (active)	99% (active)	42.3%	20%	93% (active)	46.9%	38%	100% (active)	43.1%	51%	96% (active)	64%	70% (active)	99% (active)	49%
O=[N+]([O-])c1cc(C(F)(F)F)cc2n[se]nc12	82% (active)	98% (active)	87.2% (active)	81% (active)	99% (active)	93.3% (active)	47%	100% (active)	90.8% (active)	49%	99% (active)	90.8% (active)	94% (active)	97% (active)	90.6% (active)	75% (active)	97% (active)	90.5% (active)
CC(C)COP(=O)(OCC(C)C)C(=O)Nc1ccc(Cl)cc1	-1%	80% (active)	57.1%	-19%	44%	15.2%	11%	89% (active)	24.9%	9%	49%	22.6%	-2%	58%	25.1%	2%	79% (active)	33.6%
CCC[CH2][Sn]([CH2]CCC)([S]C1=NCCS1)[S]C1=NCCS1	96% (active)	96% (active)	90.7% (active)	97% (active)	97% (active)	90.7% (active)	97% (active)	97% (active)	90.9% (active)	95% (active)	95% (active)	89.7% (active)	95% (active)	95% (active)	88.3% (active)	96% (active)	96% (active)	86.5% (active)
CCCCCCC1CCC2CCCC(C)N12 (configuration not stated)	-5%	67%	85.3% (active)	-4%	25%	70.8% (active)	10%	68%	88.2% (active)	14%	43%	71.1% (active)	-19%	74% (active)	89% (active)	2%	57%	74.9% (active)
Sc1ccc(Cl)cc1	3%	51%	9.5% and 52.4%	2%	37%	10.7% and 32.1%	5%	34%	13.4% and 26.1%	-1%	38%	-45% and 14.8%	0%	59%	-33% and 62.4%	9%	64%	13.9% and 31.5%
Oc1ccc(Br)cc1C1N(Cc2ccc(N(CCCl)CCCl)cc2Cl)CCCN1Cc1ccc(N(CCCl)CCCl)cc1Cl	69%	98% (active)	10.7%	47%	99% (active)	63%	54%	99% (active)	23.7%	70% (active)	98% (active)	8.95%	84% (active)	99% (active)	52%	98% (active)	98% (active)	46.5%
C1CN([PH+](N2CC2)N2CC2)CCO1.C1CN([PH+](N2CC2)N2CC2)CCO1.[I][Pt][I]	0%	9%	36.8%	2%	5%	23.7%	1%	5%	52.2%	4%	1%	17.9%	1%	15%	96.5% (active)	1%	7%	6.4%
